# Assay results as given in PubChem BioAssay.
# A number with no mark means an inactive call. How the calls were made is not given here.
# Target: Pantothenate synthetase (Mycobacterium tuberculosis (strain ATCC 25618 / H37Rv)) (UniProt P9WIL5)
# Experiment: Recombinant Mtb pantothenate synthetase (PanC) inhibitors, coupled enzyme, confirmatory (AID 375);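 further: 0% = full reaction with vehicle and 100% = no enzyme background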
# Settings: coupled enzyme assay; at 10 µM, stronger effect = higher value
# Chain of Pantothenate synthetase (Mycobacterium tuberculosis (strain ATCC 25618 / H37Rv)) (P9WIL5 whole entry, looked up): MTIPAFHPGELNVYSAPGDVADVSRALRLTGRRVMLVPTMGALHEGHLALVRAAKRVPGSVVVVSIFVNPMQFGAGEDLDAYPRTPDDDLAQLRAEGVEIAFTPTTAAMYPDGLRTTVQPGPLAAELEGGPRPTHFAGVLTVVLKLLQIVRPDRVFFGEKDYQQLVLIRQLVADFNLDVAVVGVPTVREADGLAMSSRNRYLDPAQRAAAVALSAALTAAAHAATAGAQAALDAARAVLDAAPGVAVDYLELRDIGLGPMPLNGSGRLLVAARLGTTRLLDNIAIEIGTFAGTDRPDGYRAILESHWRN
row,Compound,inhibition [%]
1,C1=C(CCNc2ncnc3c2cnn3-c2ccccc2)CCCC1,6
2,CCOc1ccc(Cc2nn[nH]n2)cc1,1
3,CCOc1ccc(-c2nc(C#N)c(N3CCN(C)CC3)o2)cc1,2
4,Cc1cc(C(=O)N2CCN(C/C=C/c3ccccc3)CC2)no1,0
5,COCC(=O)Nc1c(C(=O)Nc2ccccc2OC)oc2ccccc12,1
6,Nc1nnn(Cc2ccccc2)n1,0
7,Cc1nnc(NC(=O)CSc2nc3c(c(=O)n2C)SC(C)C3)s1 (stereo not given),5
8,CC1CCN(Cc2ccc(-c3nn[nH]n3)cc2)CC1,0
9,COC(=O)C1(C#N)C(c2ccccc2)C1(C(=O)OC)C(=O)OC (stereo not given),0
10,Cc1nnc(C)c2c(C)n(-c3ccc(Br)cc3)c(C)c12,0
11,O=S(=O)(Nc1ncccn1)c1ccc(Nc2ncnc3ccccc23)cc1,6
12,COc1cccc(N2CCN(CC(=O)Nc3nnc(-c4ccccc4)s3)CC2)c1,3
13,Cc1ccc(C2c3c(oc4ccccc4c3=O)C(=O)N2c2nnc(C(C)C)s2)o1 (stereo not given),7
14,CCn1cc(S(=O)(=O)CC(=O)Nc2ccc(OC)cc2)c2ccccc21,1
15,CC(=O)Nc1ccc(S(=O)(=O)N2CCC(NC(C)=O)(c3cccc(F)c3)CC2)cc1,0
16,COC(=O)c1c(C)oc2ccc(NS(=O)(=O)c3cccs3)cc12,0
17,O=C(O)Cn1cc(C(=O)c2ccco2)c2ccccc21,4
18,O=C(O)c1cc2nc(-c3ccc(F)cc3)cc(C(F)(F)F)n2n1,2
19,Cc1ccccc1NS(=O)(=O)c1ccc(NC(=O)c2ccco2)cc1,0
20,Cc1ccc(NC(=O)CCN2CCc3ccccc3C2)cc1,0

row,Compound,inhibition [%]
1,Cc1cnc(NC(=O)CSc2nc3ccccc3c(=O)[nH]2)s1,3
2,CCOC(=O)C1C(=O)OC(C)(C)C1C(C)C(=O)c1ccc(OC)cc1 (stereo not given),0
3,Cc1cc(C(=O)NCc2ccc(S(N)(=O)=O)cc2)cs1,16
4,Cc1nc2ccc(NC(=O)N3CCOCC3)cc2s1,4
5,Cn1c(=O)c2c(nc(SCc3nn[nH]n3)n2Cc2ccccc2F)n(C)c1=O,0
6,COC(=O)CN(c1ccc(F)cc1)S(=O)(=O)c1ccccc1,0
7,Cn1c(=O)c2c(nc(Br)n2CCSc2nnnn2-c2ccccc2)n(C)c1=O,0
8,CCOc1cc(C2c3c(n[nH]c3C)C(=O)N2c2ccc(Br)cc2)ccc1O (stereo not given),0
9,CCCC(CCC)n1[nH]c(=O)c2c(C)cc(C)nc21,0
10,CC(Sc1nnnn1C)C(=O)Nc1ccc(Oc2ccccc2)cc1 (stereo not given),0
11,Cn1c(C(=O)NCCC2=CCCCC2)cc2c(=O)n3ccccc3nc21,0
12,CCN1CCCC1CNC(=O)c1cc2c(=O)n(C)c3ccccc3c2n1C (stereo not given),0
13,CCc1ccccc1NC(=O)C(CC)Sc1nc2cc3c(cc2c(=O)n1Cc1ccco1)OCO3 (stereo not given),0
14,CC(C)(C)NC(=O)Cn1nnc(-c2cccs2)n1,5
15,c1ccc2c(SCc3cn4cccnc4n3)ncnc2c1,2
16,O=C(c1ccc2c(c1)OCO2)N1CCNc2ccccc2C1,0
17,COC(=O)c1ccc(COc2ccc(C3C4=C(CCCC4=O)Nc4onc(C)c43)cc2)cc1 (stereo not given),0
18,CN(C)S(=O)(=O)c1cccc(C(=O)Nc2cccnc2)c1,0
19,Cc1cccc(Nc2ncc3c(n2)CC(c2ccco2)CC3=O)c1 (stereo not given),1
20,CCOc1cccc(C(=O)Nc2cccc(-c3nc4ncccc4o3)c2C)c1,10
